Experimental data reported in PubChem BioAssay (Tox21).
Inconclusive results are not listed. Where a call stands in place of a potency, no number is given. Calls of active or inactive are those of the source. The call rests on the fitted dose curve.

Target: Progesterone receptor (Homo sapiens) (UniProt P06401)
Assay: qHTS assay to identify small molecule agonists of the progesterone receptor (PR) signaling pathway (AID 1346784); further: nearly all actives have a fitted effect of over 30% in size
Details: PR-UAS-bla HEK293T, beta-lactamase FRET ratio, 16 h; series mostly up to 92.4 µM
Excerpt: U.S. Tox21 Program National Center for Advancing Translational Sciences [NCATS] NIH Chemical Genomics Center [NCGC] U.S. Environmental Protection Agency [EPA] National Institutes of Environmental Health Sciences [NIEHS] National Toxicology Program [NTP] U.S. Food and Drug Administration [FDA] […] Endocrine disrupting chemicals (EDCs) and their interactions with steroid hormone receptors like PR causes disruption of normal endocrine function. To identify the compounds that activate PR signaling, a PR-UAS-bla GripTite cell line i.e. PR-UAS-bla HEK 293T (Invitrogen, Carlsbad, CA, USA) containing a beta-lactamase reporter gene under the control of an Upstream Activator Sequence (UAS) was used to screen Tox21 10K compound library.
Tox21 Assay Protocol Summary: PR-UAS-bla HEK 293T cells were dispensed at 3,000 cells/5 uL of assay medium containing 2% charcoal stripped FBS per well into black wall/clear-bottom 1536-well plates using a Multidrop Combi (ThermoFisher Scientific, Waltham, MA) dispenser. After the assay plates were incubated at a 37C and 5% CO2 for 6hr, 23 nL of compounds dissolved in DMSO, positive controls or DMSO only was transferred to the assay plate by a Pintool station (Kalypsys, San Diego, CA). The plates were incubated at 37C and 5% CO2 for 16hr. Then 1 uL of LiveBLAzer B/G FRET substrate was added using a BioRAPTR FRD (Flying Reagent Dispenser, Aurora Discovery, San Diego, CA). After the plates were incubated at room temperature for 2 hours, fluorescence intensity was measured by an Envision plate reader (PerkinElmer, Shelton, CT).

Progesterone receptor (Homo sapiens), sequence (P06401 whole entry, looked up): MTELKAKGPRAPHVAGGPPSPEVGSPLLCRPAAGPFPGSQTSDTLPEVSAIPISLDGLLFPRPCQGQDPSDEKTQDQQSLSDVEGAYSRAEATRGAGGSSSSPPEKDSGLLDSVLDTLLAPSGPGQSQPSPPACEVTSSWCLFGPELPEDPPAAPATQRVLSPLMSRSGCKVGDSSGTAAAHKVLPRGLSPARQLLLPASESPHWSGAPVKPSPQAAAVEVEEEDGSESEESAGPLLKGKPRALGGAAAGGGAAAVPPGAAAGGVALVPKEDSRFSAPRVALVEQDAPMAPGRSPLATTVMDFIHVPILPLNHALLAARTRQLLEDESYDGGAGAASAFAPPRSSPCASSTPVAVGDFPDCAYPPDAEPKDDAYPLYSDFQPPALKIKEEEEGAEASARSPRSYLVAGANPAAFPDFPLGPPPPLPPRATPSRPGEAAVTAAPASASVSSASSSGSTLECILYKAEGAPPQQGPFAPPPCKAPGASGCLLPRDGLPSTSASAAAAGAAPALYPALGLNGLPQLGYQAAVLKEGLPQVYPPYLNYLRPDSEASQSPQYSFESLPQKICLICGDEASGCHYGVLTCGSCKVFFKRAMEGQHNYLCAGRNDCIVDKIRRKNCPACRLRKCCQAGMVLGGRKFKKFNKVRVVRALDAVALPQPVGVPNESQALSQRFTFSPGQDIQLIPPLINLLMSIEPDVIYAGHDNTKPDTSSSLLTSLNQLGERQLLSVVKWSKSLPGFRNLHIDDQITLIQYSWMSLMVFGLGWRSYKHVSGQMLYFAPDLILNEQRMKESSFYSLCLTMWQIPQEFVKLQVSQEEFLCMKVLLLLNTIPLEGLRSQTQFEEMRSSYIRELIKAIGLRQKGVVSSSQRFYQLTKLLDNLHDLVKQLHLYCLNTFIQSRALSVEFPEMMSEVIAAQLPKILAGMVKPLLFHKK

Structure (SMILES)	Potency
c1ccc2c(c1)c1cccc3ccc4cccc2c4c31	inactive
CC(C)CC(C)(O)C#CC(C)(O)CC(C)C (stereo not given)	inactive
O=P(O)(O)O	inactive
CN(C)CCN(Cc1cccs1)c1ccccn1	inactive
COc1cc([C@@H]2c3cc4c(cc3[C@H](O)[C@H]3COC(=O)[C@H]23)OCO4)cc(OC)c1OC	inactive
COc1ccc(OC)c(C(O)CNC(=O)CN)c1 (stereo not given)	inactive
CCCC(=O)O	inactive
C/C=C/C(=O)O	inactive
OCCO	inactive
c1ccc(Nc2ccccc2)cc1	inactive
O=CCCCC=O	inactive
COC(=O)Nc1nc2ccc(S(=O)c3ccccc3)cc2[nH]1 (stereo not given)	inactive
CCCCCCCCCC(=O)OC	inactive
CN(C)CCC=C1c2ccccc2CCc2ccccc21	inactive
CC(=O)CC/C=C(\C)CCC=C(C)C	inactive
O=C1OC2(c3cc(Br)c(O)c(Br)c3Oc3c2cc(Br)c(O)c3Br)c2c(Cl)c(Cl)c(Cl)c(Cl)c21	inactive
CC(=O)Oc1ccccc1C(=O)Nc1ncc([N+](=O)[O-])s1	inactive
C=C(C)C1CC=C(C)CC1 (stereo not given)	inactive
O=c1oc(=O)c2cc3c(=O)oc(=O)c3cc12	inactive
Cc1cc2nc3c(=O)[nH]c(=O)nc-3n(C[C@H](O)[C@H](O)[C@H](O)CO)c2cc1C	inactive

Structure (SMILES)	Potency
Nc1ncnc2nc[nH]c12	inactive
O=C(/C=C/C=C/c1ccc2c(c1)OCO2)N1CCCCC1	inactive
Nc1ccc(Nc2ccccc2)cc1	inactive
COC(=O)C1=C(C)NC(C)=C(C(=O)OCCN(C)Cc2ccccc2)C1c1cccc([N+](=O)[O-])c1 (stereo not given)	inactive
CN1C(C(=O)Nc2ccccn2)=C(O)c2ccccc2S1(=O)=O	inactive
CNCCCC12CCC(c3ccccc31)c1ccccc12	inactive
CN(C)C(=N)N=C(N)N	inactive
C=C(C)C(=O)OCCOC(=O)C(=C)C	inactive
c1ccc2sc(SSN3CCOCC3)nc2c1	inactive
CCOCCOCCO	inactive
COC(=O)CCC(=O)OC	inactive
Cc1ccc2c(n1)Oc1ccc(C(C)C(=O)OCC(=O)N(C)C)cc1C2 (stereo not given)	inactive
Nc1ccc(S(=O)(=O)Nc2cnc3ccccc3n2)cc1	inactive
CC(C)(C)NC(=O)[C@H]1CC[C@H]2[C@@H]3CC[C@H]4NC(=O)C=C[C@]4(C)[C@H]3CC[C@]12C	inactive
CC(C)OC(=O)C(C)(C)Oc1ccc(C(=O)c2ccc(Cl)cc2)cc1	inactive
CC(C)OB(OC(C)C)OC(C)C	inactive
Cc1cccc([N+](=O)[O-])c1C	inactive
OC1CCCCCCCCCCC1	inactive
O=C(O)c1ccccc1Nc1cccc(C(F)(F)F)c1	inactive
CCCCCCCCCCCO	inactive
